Test results reported in the supplement of paper PMC11732987, “Enantioselective OTUD7B fragment discovery through chemoproteomics screening and high-throughput optimisation” (Communications Chemistry, 2025).

Legend:
Assay in all cases: log2 ratio of Biotin-Ahx-Ub-VS probe labelling (fragment/DMSO); higher = less target engagement (more negative = stronger competition), active = hit call of the paper (q ≤ 0.05, log2 ratio ≤ -1)
Details in all cases: compound concentration: 200 uM; treatment time: 3 h
USP42 = biological target: T1, USP42 (UniProt Q9H9J4)
T1 sequence (whole entry): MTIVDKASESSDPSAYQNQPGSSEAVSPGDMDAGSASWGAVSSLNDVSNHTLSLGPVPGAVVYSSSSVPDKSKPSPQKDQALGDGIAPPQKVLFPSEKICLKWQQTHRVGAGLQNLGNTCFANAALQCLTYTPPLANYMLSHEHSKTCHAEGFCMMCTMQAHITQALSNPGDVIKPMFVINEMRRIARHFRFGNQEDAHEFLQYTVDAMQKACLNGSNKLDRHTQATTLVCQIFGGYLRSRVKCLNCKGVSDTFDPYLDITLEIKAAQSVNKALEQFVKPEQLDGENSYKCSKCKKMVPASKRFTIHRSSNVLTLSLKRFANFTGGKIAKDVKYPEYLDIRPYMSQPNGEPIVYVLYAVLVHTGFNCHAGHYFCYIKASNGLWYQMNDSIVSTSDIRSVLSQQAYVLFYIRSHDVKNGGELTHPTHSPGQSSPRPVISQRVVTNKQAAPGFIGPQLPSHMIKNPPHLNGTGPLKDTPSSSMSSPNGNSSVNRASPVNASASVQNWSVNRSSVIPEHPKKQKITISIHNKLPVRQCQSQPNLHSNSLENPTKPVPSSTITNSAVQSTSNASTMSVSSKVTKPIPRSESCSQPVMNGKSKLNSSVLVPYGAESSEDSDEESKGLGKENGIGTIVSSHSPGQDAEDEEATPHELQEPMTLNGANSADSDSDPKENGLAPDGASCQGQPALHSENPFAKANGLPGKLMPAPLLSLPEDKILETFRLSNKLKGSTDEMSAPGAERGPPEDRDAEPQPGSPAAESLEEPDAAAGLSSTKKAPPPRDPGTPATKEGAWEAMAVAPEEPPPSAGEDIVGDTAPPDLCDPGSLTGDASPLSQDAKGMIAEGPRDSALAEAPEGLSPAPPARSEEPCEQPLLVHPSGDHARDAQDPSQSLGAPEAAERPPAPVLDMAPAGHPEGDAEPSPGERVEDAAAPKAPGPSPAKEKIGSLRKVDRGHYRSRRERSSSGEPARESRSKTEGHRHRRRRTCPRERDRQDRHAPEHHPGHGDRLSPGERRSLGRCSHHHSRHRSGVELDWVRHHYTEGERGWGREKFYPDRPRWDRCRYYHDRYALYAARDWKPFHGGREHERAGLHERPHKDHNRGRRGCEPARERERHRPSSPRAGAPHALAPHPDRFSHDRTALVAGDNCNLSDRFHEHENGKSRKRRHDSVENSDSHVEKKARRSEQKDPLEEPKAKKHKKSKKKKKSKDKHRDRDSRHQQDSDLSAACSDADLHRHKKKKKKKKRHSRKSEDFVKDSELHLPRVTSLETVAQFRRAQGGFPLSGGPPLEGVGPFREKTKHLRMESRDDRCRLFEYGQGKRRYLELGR
Summary of the method: (§1)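 HEK293T lysate (495 µg per sample, in Tris/CHAPS/IGEPAL buffer with protease inhibitors) was exposed in triplicate for 3 h to fragment at 200 µM or to vehicle, then to Biotin-Ahx-Ub-VS at 0.5 µM final for 1 h. Labelled DUBs were enriched on NeutrAvidin, digested with LysC and trypsin, and analysed by diaPASEF LC-MS/MS. Spectronaut label-free quantities were normalised to the global median, and values are average log2 ratios of fragment over vehicle from an unpaired t-test. Only proteins with ≥2 unique peptides were used.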

USP46 = USP46 (UniProt P62068)
Summary of the method: as §1

USP47 = biological target: T2, USP47 (UniProt Q96K76)
T2 sequence (whole entry): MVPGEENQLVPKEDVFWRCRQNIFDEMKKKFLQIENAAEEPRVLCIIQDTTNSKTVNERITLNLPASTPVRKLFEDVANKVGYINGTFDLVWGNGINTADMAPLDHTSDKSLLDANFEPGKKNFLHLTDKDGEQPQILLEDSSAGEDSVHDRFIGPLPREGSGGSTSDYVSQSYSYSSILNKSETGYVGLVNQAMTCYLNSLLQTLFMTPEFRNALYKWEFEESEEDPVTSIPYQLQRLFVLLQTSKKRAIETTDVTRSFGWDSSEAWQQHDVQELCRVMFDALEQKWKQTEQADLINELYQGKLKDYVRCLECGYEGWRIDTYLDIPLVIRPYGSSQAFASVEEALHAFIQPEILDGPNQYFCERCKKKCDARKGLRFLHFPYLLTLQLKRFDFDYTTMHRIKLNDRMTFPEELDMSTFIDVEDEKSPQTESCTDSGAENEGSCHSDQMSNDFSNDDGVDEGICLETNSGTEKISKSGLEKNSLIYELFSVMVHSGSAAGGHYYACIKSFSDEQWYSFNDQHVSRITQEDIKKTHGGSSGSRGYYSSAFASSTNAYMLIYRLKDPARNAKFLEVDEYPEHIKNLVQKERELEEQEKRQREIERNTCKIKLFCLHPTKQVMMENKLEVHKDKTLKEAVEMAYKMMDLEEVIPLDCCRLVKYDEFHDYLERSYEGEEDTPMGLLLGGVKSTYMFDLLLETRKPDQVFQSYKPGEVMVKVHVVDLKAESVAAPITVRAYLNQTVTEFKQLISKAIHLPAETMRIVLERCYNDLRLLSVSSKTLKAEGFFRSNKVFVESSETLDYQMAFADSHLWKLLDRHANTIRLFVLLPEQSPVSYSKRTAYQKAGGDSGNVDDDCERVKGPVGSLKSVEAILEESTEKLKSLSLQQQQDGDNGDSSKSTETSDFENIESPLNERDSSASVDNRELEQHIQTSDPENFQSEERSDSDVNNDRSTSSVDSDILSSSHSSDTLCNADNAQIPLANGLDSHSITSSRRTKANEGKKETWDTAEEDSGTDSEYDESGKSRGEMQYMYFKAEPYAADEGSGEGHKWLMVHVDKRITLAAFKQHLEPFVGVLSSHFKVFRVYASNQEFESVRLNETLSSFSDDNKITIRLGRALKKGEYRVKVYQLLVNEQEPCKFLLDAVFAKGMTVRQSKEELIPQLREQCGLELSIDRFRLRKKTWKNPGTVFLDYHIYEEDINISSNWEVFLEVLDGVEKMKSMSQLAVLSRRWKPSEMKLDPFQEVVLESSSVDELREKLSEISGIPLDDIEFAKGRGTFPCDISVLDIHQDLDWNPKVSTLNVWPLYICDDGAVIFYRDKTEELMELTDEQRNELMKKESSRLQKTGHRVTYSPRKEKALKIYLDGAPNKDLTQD
Summary of the method: as §1

USP48 = biological target: T3, USP48 (UniProt Q86UV5)
T3 sequence (whole entry): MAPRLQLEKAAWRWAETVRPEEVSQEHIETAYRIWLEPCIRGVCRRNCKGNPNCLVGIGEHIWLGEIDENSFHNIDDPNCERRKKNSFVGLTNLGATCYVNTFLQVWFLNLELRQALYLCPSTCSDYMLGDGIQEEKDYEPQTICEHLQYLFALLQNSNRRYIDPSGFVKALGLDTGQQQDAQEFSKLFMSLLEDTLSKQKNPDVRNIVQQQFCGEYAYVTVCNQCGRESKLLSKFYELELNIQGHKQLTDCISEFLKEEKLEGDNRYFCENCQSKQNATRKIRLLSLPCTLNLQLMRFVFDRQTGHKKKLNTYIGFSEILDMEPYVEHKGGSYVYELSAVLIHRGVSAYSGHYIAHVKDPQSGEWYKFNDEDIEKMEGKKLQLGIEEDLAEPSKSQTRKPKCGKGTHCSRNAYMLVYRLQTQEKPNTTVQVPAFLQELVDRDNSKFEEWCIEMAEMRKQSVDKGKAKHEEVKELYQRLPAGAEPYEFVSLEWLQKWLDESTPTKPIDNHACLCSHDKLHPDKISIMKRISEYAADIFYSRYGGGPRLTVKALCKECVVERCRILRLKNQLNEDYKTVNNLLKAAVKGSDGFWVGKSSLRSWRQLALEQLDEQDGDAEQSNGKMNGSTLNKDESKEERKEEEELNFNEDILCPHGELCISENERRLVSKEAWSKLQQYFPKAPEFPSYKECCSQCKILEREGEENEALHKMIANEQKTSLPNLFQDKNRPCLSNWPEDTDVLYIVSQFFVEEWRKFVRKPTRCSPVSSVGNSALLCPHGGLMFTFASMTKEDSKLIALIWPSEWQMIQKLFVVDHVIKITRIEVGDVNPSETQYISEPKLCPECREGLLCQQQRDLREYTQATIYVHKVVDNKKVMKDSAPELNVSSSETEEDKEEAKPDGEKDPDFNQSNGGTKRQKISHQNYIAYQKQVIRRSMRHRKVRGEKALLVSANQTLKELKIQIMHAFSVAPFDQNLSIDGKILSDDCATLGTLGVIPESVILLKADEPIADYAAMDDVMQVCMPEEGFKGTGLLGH
Summary of the method: as §1

USP5 = biological target: T4, USP5 (UniProt P45974)
T4 sequence (whole entry): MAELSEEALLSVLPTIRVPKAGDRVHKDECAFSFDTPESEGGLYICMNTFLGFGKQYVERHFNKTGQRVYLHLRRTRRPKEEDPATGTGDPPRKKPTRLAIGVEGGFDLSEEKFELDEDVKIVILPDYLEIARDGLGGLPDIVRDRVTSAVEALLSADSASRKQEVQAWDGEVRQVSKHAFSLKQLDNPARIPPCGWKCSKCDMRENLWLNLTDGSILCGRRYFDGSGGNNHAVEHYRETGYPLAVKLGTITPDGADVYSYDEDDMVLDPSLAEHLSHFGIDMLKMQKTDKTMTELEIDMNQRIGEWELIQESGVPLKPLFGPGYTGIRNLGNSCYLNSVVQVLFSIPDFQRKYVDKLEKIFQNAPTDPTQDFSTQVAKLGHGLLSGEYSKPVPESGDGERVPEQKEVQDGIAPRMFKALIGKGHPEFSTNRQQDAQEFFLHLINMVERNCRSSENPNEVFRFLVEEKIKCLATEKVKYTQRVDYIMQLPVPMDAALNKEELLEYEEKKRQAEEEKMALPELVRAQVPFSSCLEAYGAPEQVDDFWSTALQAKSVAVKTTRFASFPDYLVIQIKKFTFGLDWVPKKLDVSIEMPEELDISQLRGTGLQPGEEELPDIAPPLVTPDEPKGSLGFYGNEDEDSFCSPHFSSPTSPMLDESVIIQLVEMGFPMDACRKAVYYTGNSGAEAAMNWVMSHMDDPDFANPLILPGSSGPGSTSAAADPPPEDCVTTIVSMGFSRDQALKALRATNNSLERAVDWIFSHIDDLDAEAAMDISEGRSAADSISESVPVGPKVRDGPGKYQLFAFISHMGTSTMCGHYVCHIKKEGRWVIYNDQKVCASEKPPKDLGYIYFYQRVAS
Summary of the method: as §1

USP54 = USP54 (UniProt Q70EL1)
Summary of the method: as §1

USP7 = USP7 (UniProt Q93009)
Summary of the method: as §1

USP8 = biological target: T5, USP8 (UniProt P40818)
T5 sequence (whole entry): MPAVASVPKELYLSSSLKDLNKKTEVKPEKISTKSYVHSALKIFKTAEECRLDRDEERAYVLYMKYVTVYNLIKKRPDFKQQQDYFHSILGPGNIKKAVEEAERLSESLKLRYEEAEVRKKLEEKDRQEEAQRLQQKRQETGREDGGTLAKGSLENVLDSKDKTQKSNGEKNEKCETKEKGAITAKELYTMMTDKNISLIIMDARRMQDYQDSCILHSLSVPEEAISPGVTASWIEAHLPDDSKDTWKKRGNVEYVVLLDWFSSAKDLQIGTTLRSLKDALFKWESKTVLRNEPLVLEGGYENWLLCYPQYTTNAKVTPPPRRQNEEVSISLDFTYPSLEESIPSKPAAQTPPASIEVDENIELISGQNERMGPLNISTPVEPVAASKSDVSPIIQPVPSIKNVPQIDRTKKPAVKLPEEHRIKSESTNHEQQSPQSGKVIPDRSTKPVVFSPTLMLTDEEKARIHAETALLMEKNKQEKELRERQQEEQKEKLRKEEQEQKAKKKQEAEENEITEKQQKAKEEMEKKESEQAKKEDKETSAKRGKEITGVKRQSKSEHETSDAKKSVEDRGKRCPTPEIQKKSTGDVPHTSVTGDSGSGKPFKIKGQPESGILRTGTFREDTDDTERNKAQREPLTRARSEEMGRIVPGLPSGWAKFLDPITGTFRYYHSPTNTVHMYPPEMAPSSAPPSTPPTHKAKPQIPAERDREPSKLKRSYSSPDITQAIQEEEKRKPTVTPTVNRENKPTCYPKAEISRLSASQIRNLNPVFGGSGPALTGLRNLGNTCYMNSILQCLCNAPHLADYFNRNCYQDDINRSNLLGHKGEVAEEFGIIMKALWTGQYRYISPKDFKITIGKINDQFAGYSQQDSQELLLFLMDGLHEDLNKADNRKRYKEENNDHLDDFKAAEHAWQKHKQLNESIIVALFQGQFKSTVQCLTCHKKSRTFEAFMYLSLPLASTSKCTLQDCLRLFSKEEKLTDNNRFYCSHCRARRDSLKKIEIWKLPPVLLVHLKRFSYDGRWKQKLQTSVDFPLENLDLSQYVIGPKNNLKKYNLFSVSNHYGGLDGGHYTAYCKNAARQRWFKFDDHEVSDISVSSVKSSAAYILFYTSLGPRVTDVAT
Summary of the method: as §1

Measured: log2 ratio of Biotin-Ahx-Ub-VS probe labelling

Chain of USP7 (Q93009 whole entry, looked up): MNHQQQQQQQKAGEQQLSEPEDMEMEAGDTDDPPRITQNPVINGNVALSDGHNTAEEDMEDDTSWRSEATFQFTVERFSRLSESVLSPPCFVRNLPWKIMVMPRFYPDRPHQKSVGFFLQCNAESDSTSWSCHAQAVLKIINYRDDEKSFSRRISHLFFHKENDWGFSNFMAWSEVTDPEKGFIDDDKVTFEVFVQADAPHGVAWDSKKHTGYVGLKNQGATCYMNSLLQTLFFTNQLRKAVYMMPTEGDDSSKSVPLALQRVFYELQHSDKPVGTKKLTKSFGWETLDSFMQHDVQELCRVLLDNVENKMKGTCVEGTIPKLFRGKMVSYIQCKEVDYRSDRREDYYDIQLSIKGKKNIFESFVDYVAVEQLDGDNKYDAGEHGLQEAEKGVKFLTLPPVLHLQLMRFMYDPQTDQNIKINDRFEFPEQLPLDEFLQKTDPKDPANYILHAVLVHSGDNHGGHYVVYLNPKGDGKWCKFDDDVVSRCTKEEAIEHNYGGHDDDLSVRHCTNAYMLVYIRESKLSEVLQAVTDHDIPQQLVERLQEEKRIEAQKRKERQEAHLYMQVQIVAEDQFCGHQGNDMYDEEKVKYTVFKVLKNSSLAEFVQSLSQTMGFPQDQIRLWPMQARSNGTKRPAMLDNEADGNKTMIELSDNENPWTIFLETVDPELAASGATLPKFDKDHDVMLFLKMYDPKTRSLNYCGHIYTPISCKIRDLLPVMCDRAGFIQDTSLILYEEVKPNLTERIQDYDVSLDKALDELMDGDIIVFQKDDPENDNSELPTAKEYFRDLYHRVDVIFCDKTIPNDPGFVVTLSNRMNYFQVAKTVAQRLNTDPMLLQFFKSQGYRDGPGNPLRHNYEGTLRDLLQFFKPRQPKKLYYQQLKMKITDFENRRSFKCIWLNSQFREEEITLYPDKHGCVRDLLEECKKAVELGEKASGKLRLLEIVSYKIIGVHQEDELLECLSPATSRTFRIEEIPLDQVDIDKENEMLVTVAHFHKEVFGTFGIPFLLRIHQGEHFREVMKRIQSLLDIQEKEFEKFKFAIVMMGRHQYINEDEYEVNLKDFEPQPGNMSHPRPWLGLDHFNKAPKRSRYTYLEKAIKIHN
Chain of USP46 (P62068 whole entry): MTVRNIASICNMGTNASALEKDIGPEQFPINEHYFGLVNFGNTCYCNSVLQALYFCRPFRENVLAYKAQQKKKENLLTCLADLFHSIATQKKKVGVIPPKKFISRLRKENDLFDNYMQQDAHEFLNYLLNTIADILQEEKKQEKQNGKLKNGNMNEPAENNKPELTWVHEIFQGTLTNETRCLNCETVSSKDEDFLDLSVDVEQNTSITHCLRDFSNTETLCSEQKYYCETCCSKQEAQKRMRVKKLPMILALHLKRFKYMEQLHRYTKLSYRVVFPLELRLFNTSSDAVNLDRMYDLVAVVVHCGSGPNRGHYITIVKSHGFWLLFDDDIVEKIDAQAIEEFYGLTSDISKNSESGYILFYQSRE
Chain of USP54 (Q70EL1 whole entry): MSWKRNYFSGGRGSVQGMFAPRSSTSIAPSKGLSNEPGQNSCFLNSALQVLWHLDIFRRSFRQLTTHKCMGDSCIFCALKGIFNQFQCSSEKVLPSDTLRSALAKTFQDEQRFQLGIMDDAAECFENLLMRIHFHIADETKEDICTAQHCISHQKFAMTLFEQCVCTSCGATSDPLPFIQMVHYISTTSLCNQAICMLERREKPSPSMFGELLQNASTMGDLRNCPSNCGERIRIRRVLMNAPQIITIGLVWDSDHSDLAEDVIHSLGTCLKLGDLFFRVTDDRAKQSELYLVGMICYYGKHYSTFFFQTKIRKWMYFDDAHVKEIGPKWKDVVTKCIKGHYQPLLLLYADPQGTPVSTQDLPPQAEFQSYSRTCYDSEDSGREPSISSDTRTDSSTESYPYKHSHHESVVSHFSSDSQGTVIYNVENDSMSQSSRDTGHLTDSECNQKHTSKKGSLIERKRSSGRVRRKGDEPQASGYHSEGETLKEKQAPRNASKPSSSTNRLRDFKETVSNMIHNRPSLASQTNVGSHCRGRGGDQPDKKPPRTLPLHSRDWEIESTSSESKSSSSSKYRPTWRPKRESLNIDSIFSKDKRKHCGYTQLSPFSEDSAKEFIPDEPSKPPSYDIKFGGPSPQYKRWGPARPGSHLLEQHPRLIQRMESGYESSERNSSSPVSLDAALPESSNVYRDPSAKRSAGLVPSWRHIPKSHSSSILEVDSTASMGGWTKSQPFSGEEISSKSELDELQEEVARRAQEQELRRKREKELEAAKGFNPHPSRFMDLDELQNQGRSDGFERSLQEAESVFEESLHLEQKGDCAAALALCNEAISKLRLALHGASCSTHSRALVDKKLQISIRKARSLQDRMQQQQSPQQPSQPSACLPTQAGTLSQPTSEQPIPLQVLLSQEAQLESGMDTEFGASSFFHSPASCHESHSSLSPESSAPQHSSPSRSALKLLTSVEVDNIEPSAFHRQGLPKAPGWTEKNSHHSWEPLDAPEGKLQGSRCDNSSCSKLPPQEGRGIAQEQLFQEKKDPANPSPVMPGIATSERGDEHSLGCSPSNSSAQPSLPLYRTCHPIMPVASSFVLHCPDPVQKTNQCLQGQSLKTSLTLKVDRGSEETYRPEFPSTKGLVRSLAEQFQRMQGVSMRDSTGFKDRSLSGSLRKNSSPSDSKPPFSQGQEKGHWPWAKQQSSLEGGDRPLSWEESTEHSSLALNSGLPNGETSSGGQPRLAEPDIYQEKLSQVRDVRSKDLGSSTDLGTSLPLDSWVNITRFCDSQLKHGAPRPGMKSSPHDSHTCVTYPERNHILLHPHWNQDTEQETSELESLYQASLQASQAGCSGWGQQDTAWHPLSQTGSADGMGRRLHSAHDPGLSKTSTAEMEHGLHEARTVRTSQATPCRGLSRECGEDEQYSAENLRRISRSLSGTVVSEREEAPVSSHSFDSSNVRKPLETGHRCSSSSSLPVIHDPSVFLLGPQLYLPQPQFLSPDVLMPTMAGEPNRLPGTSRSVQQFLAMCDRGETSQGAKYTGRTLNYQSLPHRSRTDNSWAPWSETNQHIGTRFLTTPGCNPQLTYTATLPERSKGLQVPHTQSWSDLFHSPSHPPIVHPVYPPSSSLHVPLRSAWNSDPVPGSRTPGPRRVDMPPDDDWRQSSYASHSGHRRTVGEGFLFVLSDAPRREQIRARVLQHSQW

Cc1nc(CN2CCN(C(=O)CCl)CC2)cs1
inactive: USP42 0.251 | USP46 -0.246 | USP47 -0.236 | USP48 -0.0313 | USP5 -0.643 | USP54 -0.00411 | USP7 -0.473 | USP8 -0.444
